# Screens deposited in PubChem BioAssay by National Center for Advancing Translational Sciences (NCATS).
# Sampled rows, rich in hits. Any-hit rate of the full collection: about 8%.
# HT1080 IDH1KD tx: toxicity to HT-1080 IDH1 knockdown cells (counter line); Potency, µM (series often up to 46.1 µM), without a hit: top-dose activity, negative = toxicity, actives largely listed as cytotoxic; AID 686971; HT-1080 IDH1 knockdown viability, ATP luminescence, 48 h; 2% of 360,000 active;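 further: 0% = DMSO wells and -100% = cell-free medium wells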
#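 Assay cells: HT-1080 with IDH1 knockdown, 750 per well, RPMI/5% FBS. Exposure: 48 h at 37 °C following 2 h pre-incubation. Read: CellTiter-Glo luminescence; fitted concentration-response, curve class assigned.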
# HT1080-NT tox: kills 2HG-producing HT-1080-NT fibrosarcoma cells | HT-1080-NT fibrosarcoma viability, CellTiter-Glo ATP luminescence, 48 h | Potency, µM (doses to about 46.1 µM), for inactives: at the highest dose activity, negative = less viability, most hits filed as cytotoxic | 1.6% of 360,000 active;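 further: NT is the 2HG producing partner of a matched IDH1 knockdown line; 0% = DMSO-treated cells and -100% = media-only wells without cells; nearly all actives have a fitted effect of over 55% in size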
#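 Compounds were tested in concentration-response format on HT-1080-NT cells for 48 hours at 37 degrees C. Cell viability came from CellTiter-Glo luminescence; curves were classified by r2, response magnitude and activity.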
# SW480 rereplic: DNA re-replication induction in SW480 cells | AID 624297 | SW480 DNA re-replication, Hoechst DNA content imaging, 48 h | 1.8% of 340,000 active | Potency, µM (highest dose often 46.1 µM), without a hit: at the top dose re-replication activation, hits mostly activators; further: % of control where 0% means no effect; nearly all actives have a fitted effect of over 55% in size
#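 DNA re-replication was detected as more nuclei of elevated Hoechst intensity after 48 hr exposure to compound (23 nL pinned per well of 250 cells).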
# MCF10A rerep: induces DNA re-replication in MCF 10a normal breast cells; MCF 10A DNA re-replication, Hoechst nuclear intensity, 48 h; Potency, µM (doses to about 46.1 µM), inactives show at the top dose activity, positive = re-replication, most hits filed as activators; 2.9% of 350,000 active; further: % of control where 0% means no effect; nearly all actives have a fitted effect of over 50% in size
# KB-3-1 tox: kills parental KB-3-1 adenocarcinoma cells | KB-3-1 viability, CellTiter-Glo ATP luminescence, 72 h | Potency, µM (top dose mostly 46.1 µM), actives largely listed as cytotoxic | 1.4% of 400,000 active; further: on the % scale 0 is the no-effect control and ±100 the full control effect; nearly all actives have a fitted effect of over 60% in size
#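 Cytotoxicity measured as CellTiter-Glo luminescence after 72 h at 37 C. Compound titrations were pinned onto drug-naive KB-3-1 parental adenocarcinoma cells grown in DMEM with 10% FBS, and normalized data fitted to concentration-response curves.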
# KB-V1 cytotox: KB-V1 MDR subline cytotoxicity; KB-V1 MDR cells viability, CellTiter-Glo, 72 h; Potency, µM (titrated, usually from 46.1 µM), most hits filed as cytotoxic; 3.4% of 400,000 active; AID 1347076; further: on the % scale 0 is the no-effect control and ±100 the full control effect; nearly all actives have a fitted effect of over 60% in size
#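 Readout: CellTiter-Glo luminescence, 10 min after addition. Cells: KB-V1 MDR subline, 72 h at 37 degrees C with compound. Analysis: corrected, normalized data fitted to concentration-effect curves.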
# Numbers without * were called inactive; i = inactive; ? = inconclusive; / = not tested or not shown; [ ] = dose if it differs, or a comment. The call rests on the fitted dose curve; in most records, active means well fitted curve in the direction sought with a large enough effect; inconclusive means small, poorly fitted or top-dose-only effect, or another doubt; inactive means no such curve, though single readings can be large; an effect the other way counts as inactive or inconclusive. Potency means the concentration at half of the fitted maximal effect.
SMILES,HT1080 IDH1KD tx,HT1080-NT tox,SW480 rereplic,MCF10A rerep,KB-3-1 tox,KB-V1 cytotox
CC1=C(C(=O)Nc2cc(C(=O)NCc3ccccc3)ccc2C)SCCO1,?,?,/,/,i,21µM*
O=C(NC1CC1)C1=C[C@@H](c2coc3ccccc3c2=O)C[C@@H](OCCCCO)O1,-6%,0%,-8%[9.22 µM],-9%,i,i
CCc1ccc(-c2csc(NC(=O)C3CC(=O)N(c4ccc5c(c4)OCCO5)C3)n2)cc1 (stereo not given),?,?,?,18µM*,?,i
CCCCCCCCCCN(CCCCCCCCCC)c1ccc(/C=C/c2ccnc3ccccc23)cc1,/,/,/,/,i,i
Cc1csc2nc(O)c(C(=O)NC3CCCCC3)c(=O)n12,1%,-8%,15%,7%,i,21µM*
CCOC(=O)c1cc(OC(=O)c2ccc(OC)c(OC)c2)n(-c2ccccc2)n1,/,/,/,/,i,i
CC(C)(C)C1C=C(Sc2ccccc2)C(=O)O1 (stereo not given),0%,-9%,?,10%,i,i
CN(C)CCN(Cc1ccco1)C(=O)c1cc2c(Cl)nc3ccccc3c2s1,?,?,?,?,?,i
CC1CCN(C(=O)/C=C/c2ccc(C(C)(C)C)cc2)CC1,1%,7%,2%,18µM*,i,?
Cc1onc(-c2c(F)cccc2Cl)c1C(=O)Nc1ccc(S(=O)(=O)N2CCOCC2)cc1,-9%,-1%,1%,2%,i,i
COc1ccccc1CNc1ccc(-c2nc(-c3cccnc3)no2)cc1[N+](=O)[O-],/,/,/,/,i,i
Cn1c(NC2CCCCC2)cc(=O)n(C)c1=O,8%,9%,3%,1%,i,i
COc1ccc(OC)c(CN2CCN(C(=O)c3cccs3)CC2)c1,14%,18%,7%,7%,i,21µM*
Nc1cc(=O)nc(SCC(=O)Nc2ccc(F)cc2)n1-c1ccc(Cl)cc1,/,/,/,/,i,i
Cc1cc2c3c(c1)C1(C(=O)N3C(C)(C)CC2C)C(C#N)=C(N)Oc2n[nH]c(C)c21 (stereo not given),?,?,?,28%,?,i
O=C(Nc1nc(-c2ccc(Cl)s2)cs1)c1ccccc1,-19%,-4%,-2%[9.22 µM],?,i,i
CC(C)C(c1nnnn1C1CCCCC1)N1CCc2ccccc21 (stereo not given),-21%,-6%,?,?,i,i
Cc1nnc(SC(=O)N2c3ccccc3Sc3ccccc32)s1,7.1µM*,8.9µM*,-1%,3%,i,?
S=C(NCCN1CCCCC1)Nc1ccc(Br)cc1,-15%,-10%,16µM*,0%,i,i
Cc1cc2nc(C3CCN(Cc4nnnn4Cc4cccs4)CC3)[nH]c2cc1C,1.3µM*,?,?,19%,?,i
CCn1c2c(c(=O)n3ncc(C(=O)N4CCN(c5ccc(C(C)=O)cc5)CC4)c13)CN(Cc1ccc(OC)cc1)CC2,/,/,/,/,21µM*,i
COc1cc(NS(=O)(=O)c2ccc3[nH]c4c(c3c2)CCCC4)cc(OC)c1OC,/,/,/,/,0.065µM*,?
Cc1c(NC(=O)/C(C#N)=C/c2ccc(-c3cc(Cl)ccc3Cl)o2)c(=O)n(-c2ccccc2)n1C,-24%,-27%,21µM*,19%,i,i
CC(=O)c1c(C)[nH]c(C(=O)OCC(=O)Nc2ccc(Cl)c(S(=O)(=O)N(C)C)c2)c1C,23µM*,?,-4%,?,?,?
COc1ccc(S(=O)(=O)N(CC(=O)NCc2ccc(C)cc2)c2ccc(Cl)cc2)cc1,/,/,/,/,i,i
SMILES,HT1080 IDH1KD tx,HT1080-NT tox,SW480 rereplic,MCF10A rerep,KB-3-1 tox,KB-V1 cytotox
CCCCNc1ncnc2c1cnn2-c1ccc(Cl)cc1,9.2µM*,12µM*,8.2µM*,?,1.6µM*,?
COc1ccc(C(=O)Nc2ccc3ccccc3c2)cc1OC,14%,0%,-1%,11%,i,i
COc1ccc(C(=O)Nc2cc(-c3nc4ncccc4o3)ccc2C)cc1Br,/,/,/,/,i,i
COc1ccc(Cl)cc1C(=O)Nc1ccncc1,-5%,0%,-56%,2%,i,i
CC(C)(C)C(=O)NC(=S)NNC(=O)c1ccc(Cl)cc1Cl,18µM*,9.2µM*,?,13%,?,?
Cc1ccc(N2CC(C(=O)Nc3nc4ccc(S(C)(=O)=O)cc4s3)CC2=O)cc1 (stereo not given),-9%,0%,-1%,3%,?,6.5µM*
Cc1cc(C)c2c(c1)/C(=C/C(=O)c1ccc(Br)s1)C(=O)N2,?,?,20%,?,18µM*,23µM*
COc1ccccc1S(=O)(=O)Cc1ccc(C(=O)N2CCN(c3cccc(Cl)c3)CC2)o1,21µM*,?,?,15µM*,6.5µM*,16µM*
O=C(c1ccco1)N1CCN(C(=O)N2c3ccccc3Sc3ccccc32)CC1,?,?,1%,13%,0.52µM*,0.65µM*
COc1cccc2c1C(CCCC(=O)O)CCC2 (stereo not given),4%,0%,-5%,-1%,i,i
CC[C@H]1CCCCc2ccccc2[C@@H](C(=O)C[C@@H](O)CC(C)=O)OC1=O,4%,9%,?,-34%,i,i
CC(=O)N1N=C(c2ccc(Cl)cc2)CC1c1ccc([N+](=O)[O-])cc1 (stereo not given),6%,1%,?,-16%,i,i
O=C(NCCCN1CCOCC1)c1ccc2c(=O)n(-c3ccc(F)c(Cl)c3)c(=S)[nH]c2c1,-9%,-10%,?,?,i,i
Cc1ccc2c(c1)C(c1ccccc1)N(C(=O)c1ccc(OC(C)C)cc1)CC(=O)N2 (stereo not given),/,/,/,/,i,i
O=C(CSc1ncnc2c1oc1ccccc12)N1CCCc2ccccc21,-1%,1%,-6%,0%,i,i
Cn1nc(-c2ccc(Cl)cc2)c2cc(C(=O)NC3CC3)sc21,-9%,-7%,?,6.5µM*,i,?
O=C(Nc1cccc(Cl)c1N1CCCC1)c1cc2ccccc2o1,?,?,-7%,21µM*,i,i
CCOC(=O)C1CCC(CN(Cc2ccc(OC)cc2)S(=O)(=O)c2ccc(F)c(C(=O)Nc3ccc(C)c(C)c3)c2)CC1 (stereo not given),/,/,/,/,i,i
